# Laboratory results: PubChem BioAssay AID1259397 (Fisher Drug Discovery Resource Center, 2018)
# Values joined by “and” are separate entries in the source; they are usually repeats but may differ in a detail not shown here. Identical values can stand only once. In all, about 130,000 compounds went through this assay and about 230 (0.18%) were called active.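 How the source made its calls: active means inhibition of cGAS enzyme activity at or above 60%; inactive means the rest.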 What follows is part of a selection rich in actives, with near analogues and random picks from the rest. Where a structure was tested more than once in an assay, its records may differ in their call.
# Biological target: Cyclic GMP-AMP synthase (Mus musculus) (UniProt Q8C6L5)
# Sequence (Q8C6L5 whole entry, looked up): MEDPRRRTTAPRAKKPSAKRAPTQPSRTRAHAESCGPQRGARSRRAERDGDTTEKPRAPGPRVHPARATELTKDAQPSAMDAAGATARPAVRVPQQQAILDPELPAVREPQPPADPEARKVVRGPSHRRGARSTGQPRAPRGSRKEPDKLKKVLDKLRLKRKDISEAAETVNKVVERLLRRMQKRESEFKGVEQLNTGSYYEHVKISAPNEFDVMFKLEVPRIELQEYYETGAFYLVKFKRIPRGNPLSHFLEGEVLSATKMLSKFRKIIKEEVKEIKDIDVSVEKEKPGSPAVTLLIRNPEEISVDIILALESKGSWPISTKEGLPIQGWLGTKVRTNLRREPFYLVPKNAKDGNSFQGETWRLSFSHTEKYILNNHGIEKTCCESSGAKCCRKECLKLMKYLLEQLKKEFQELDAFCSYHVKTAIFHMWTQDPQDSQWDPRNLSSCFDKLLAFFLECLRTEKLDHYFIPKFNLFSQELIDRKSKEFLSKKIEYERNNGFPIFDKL
# Assay: inhibitors of Mus musculus cyclic GMP-AMP synthase, initial high-throughput assay, cell-free, RapidFire MS (AID 1259397);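 further: enzyme stimulated by 45 bp dsDNA with ATP and GTP substrates; cGAMP share of summed cGAMP plus half ATP and half GTP signals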
# Settings: recombinant mouse cGAS, cGAMP by RapidFire MS; at 12.5 µM; stronger effect = higher value
row,Structure (SMILES),inhibition
1,COCCn1c(-c2cc(OC)ccc2OC)csc1=Nc1ccc(OC)cc1,-17.5% (inactive)
2,CC(=O)N(C)c1ccc(NC(=O)CNCCc2cccs2)cc1,-11.1% (inactive)
3,COc1cc(C)c(CN2CCN(C(=O)C3=COCCO3)CC2)cc1OC,0.561% (inactive)
4,Cc1cc(C)n(CC2CCN(C(=O)C3CCN(S(C)(=O)=O)CC3)CC2)n1,-6.54% (inactive)
5,O=C(O)c1cc(-c2ccccc2)nn1-c1ccc(Cl)cc1,-1.5% (inactive)
6,COCCCn1c(C)c(C)n2c3c(=O)n(CC(C)C)c(=O)n(C)c3nc12,-5.91% (inactive)
7,CC(C)Cc1ccc(C(=O)c2cccs2)cc1,2.67% (inactive)
8,O=C(O)CCCc1ccc(Br)s1,92.3% (active)
9,Cc1ccc(C(=O)N2CCCC(C(=O)NC3C4CCc5ccccc5C43)C2)cc1 (stereo not given),-4.85% (inactive)
10,CCC1CCC(N(CC(=O)NC(C)C(=O)N(C)C)C(C)c2ccc(F)cc2)CC1 (stereo not given),-8.3% (inactive)
11,O=[N+]([O-])c1cc(S(=O)(=O)C(F)(F)F)ccc1N1CCCC1,-9.38% (inactive)
12,O=C(O)CCCc1ccccc1,0.216% (inactive) and -7.46% (inactive) and -8.15% (inactive)
13,Cc1cc2nc3c(=O)[nH]c(=O)nc-3n(C[C@H](O)[C@H](O)[C@H](O)CO)c2cc1C,87.9% (active)
14,CC(CC(=O)Nc1ccc(F)cc1)n1cncn1 (stereo not given),-11% (inactive)
15,CC1(C(=O)NS(=O)(=O)c2cccc(OC(F)F)c2)CCN1C(=O)COc1ccc(Cl)cc1 (stereo not given),-4.55% (inactive)
16,Cc1sc2ncn(CC(=O)c3ccc[nH]3)c(=O)c2c1C,14.3% (inactive)
17,O=C(NCCC(F)(F)F)c1csc(N2CCN(Cc3ccccc3)C2=O)n1,-6.72% (inactive)
18,Cc1ccc(-c2cnc(C(O)c3cccc(C)c3C)[nH]2)cc1 (stereo not given),-3.19% (inactive)
19,Oc1c(Cl)cc(Cl)c(Cl)c1Cc1c(O)c(Cl)cc(Cl)c1Cl,92.7% (active) and 36.7% (inactive)
20,COC(=O)C[C@H]1[C@]2(C)C[C@@]34OC5(C)OC6(C(OC(C)=O)[C@@]3(OC(C)=O)[C@H]2OC(C)=O)C2CC(=O)O[C@@H](c3ccoc3)[C@]2(C)CCC6(O5)[C@]14C (stereo not given in full),1.62% (inactive)
21,CC(=O)OC(OC(C)=O)c1coc2c(F)cccc2c1=O,2.77% (inactive)
22,CC(C)CCN(CCC#N)Cc1ncc(Cl)n1C,-8.32% (inactive)
23,CC(C)Oc1ccc(-c2cncn2C)cc1,-19.6% (inactive)
24,CC(=O)Nc1ccc(Cl)c(C(=O)NC(CCn2ccnc2)c2ccccc2)c1 (stereo not given),-10.1% (inactive)
25,CS(=O)(=O)c1ccc(CN2CCN3C(C(=O)N4CCOCC4)=COC3=NC2=O)cc1,62.5% (active)
26,O=C(NC[C@H]1C[C@H]2C=C[C@H]1C21CC1)C1CCN(Cc2ccco2)CC1,-6.29% (inactive)
27,CC1C(=O)SC2(CCCCC2)N1c1ccc(Cl)cc1 (stereo not given),-10.1% (inactive)
28,O=C(C=Cc1ccsc1)N1CCN(S(=O)(=O)c2cc(F)ccc2F)CC1,-8.87% (inactive)

row,Structure (SMILES),inhibition
1,CN(Cc1ccc(Br)s1)C(=O)CSCc1ccc(C#N)cc1,7.87% (inactive)
2,Cc1nc(-c2cccs2)sc1C(=O)OCc1cc(=O)n2c(C)csc2n1,17.2% (inactive)
3,C=Cc1c(C)c2[n-]c1=Cc1[n-]c(c(CC)c1C)C=c1[n-]c3c(c1C)C(O)=C(C(=O)O)C=3c1[n-]c(c(C)c1CCC(=O)O)C=2.[Cu],97.2% (active) and -3.92% (inactive)
4,CCCCOC1CC(N(C)Cc2ccc(S(=O)(=O)N(C)C)o2)C1(C)C (stereo not given),-31.6% (inactive)
5,Cc1ccsc1C(CNC(=O)c1cnn2ccn(C)c12)N(C)C (stereo not given),-20.4% (inactive)
6,CCC(=O)N1CCN(c2ccc(Cl)cc2NC(=O)c2cccs2)CC1,-6.87% (inactive)
7,CCC(c1ccccc1)C1(O)OC(=O)c2ccccc21 (stereo not given),-3.91% (inactive)
8,Cc1ccc(C)c(C=C2SC(N3CCOCC3)=NC2=O)c1,-2.54% (inactive)
9,Cc1[nH]n2c(=O)c3c(nc2c1-c1cccc2ccccc12)CCCC3,1.14% (inactive)
10,CCCn1c(=O)n(C)c(=O)c2c(SCC(=O)C(C#N)=C(C)N)nc(CC(C)C)nc21,-1.38% (inactive)
11,C=CCSc1nc2ccccc2n1CCO,-7.69% (inactive)
12,N#Cc1ccc(NC(c2ccccc2)c2ccccn2)nc1 (stereo not given),9.13% (inactive)
13,O=C(Cn1ccc(=O)c2ccccc21)Nc1cc(Cl)ccc1C(=O)N1CCCC1,-4.35% (inactive)
14,Cc1cc(C)c(S(=O)(=O)Nc2ccc(-c3cn4ccc(C)nc4n3)cc2)c(C)c1,-25.3% (inactive)
15,Cc1ccc(C(=O)Nc2ccc(C(=O)NCC(N)=O)cc2)cc1Cl,-5.23% (inactive)
16,O=C(CN1C(=O)NC2(CCCC2)C1=O)N1CCN(C(=O)c2cccs2)CC1,-1.67% (inactive)
17,CCOCC(O)CN1CCN(C(=O)Cn2ccccc2=O)CC1 (stereo not given),-5.1% (inactive)
18,FC(F)C(F)(F)C(F)(F)C(F)(F)CNCc1ccco1,6.11% (inactive)
19,COc1cc(NC(=O)[C@@H](C)N2Cc3ccc(NCC(C)C)nc3C2=O)cc(OC)c1,7.27% (inactive)
20,Cc1nn(C)c(C)c1C(=O)N(C)Cc1ccc(Cl)cc1,-0.861% (inactive)
21,CN(Cc1cn[nH]c1-c1ccc(F)cc1)C(=O)Cc1c[nH]c2ccccc12,-11.3% (inactive)
22,CCCN(C(=O)c1ccc(-n2ccnc2)cc1)C1CCCC1,-16.4% (inactive)
23,CCC1=NOC(C(=O)NCCn2c(C)cc(C)nc2=O)C1 (stereo not given),0.535% (inactive)
24,Cc1ccc(NC(=O)Cc2nc(-c3ccc4c(c3)CCO4)cs2)c(C)c1,4.73% (inactive)
25,Cn1nnnc1SCCNC(=O)c1ccc2oc(Cc3ccccc3)nc2c1,3.65% (inactive)
26,Cc1nc2c(cnn2C(C)C)c(C)c1CCC(=O)NC1CCCC1,-7.8% (inactive)
27,Cc1ccc(OCc2nc(C(=O)NC3CC(C)(C)NC(C)(C)C3)cs2)cc1,-17.3% (inactive)
